The text below walks through data of PubChem BioAssay AID463173 (ICCB-Longwood Screening Facility, Harvard Medical School, 2010).

About 4,300 (8.3%) of roughly 52,000 compounds were called active. Cut-off read from the data, not from the text of the source: active = survival mostly below about 52% (no sharp cut-off); inactive = mostly above about 56%. What follows is part of a selection rich in actives, with near analogues and random picks from the rest.

The test system of the test is DeltatarO mutant. As to the kind of experiment: growth inhibition of S. aureus wild type versus tarO mutant, primary screen, teichoic acid synthesis inhibitors, RN4220, OD600 (AID 463173). Conditions: OD600, 18 h, hits give low values, screened at 18.75 µg/mL (by protocol).
On to `Cc1ccc(-c2nc(S(=O)(=O)c3ccccc3)c(N3CCN(c4ccccc4)CC3)o2)cc1`, for which the survival is 102% (inactive). Under `Cc1ccccc1C(=O)Nc1nc(-c2ccc(Br)cc2)ns1` stands 49% (inactive).

For `NC(=O)CN1C(=O)C2(SCC(=O)N2c2cccc(F)c2)c2ccccc21` (stereo not drawn), the survival was 78% (inactive). Under `Cc1ccc(-c2nnc(Nc3ccc(S(N)(=O)=O)cc3)c3ccccc23)cc1S(=O)(=O)N1CCCCC1` stands 103% (inactive); under `CN(C)c1ccc(C(=O)NC2CCSC2=O)cc1` (stereo not drawn), 66% (inactive). `Cc1ccc(NC(=O)C2CCCN2S(=O)(=O)c2cccc3nsnc23)c(C)c1` (stereo not drawn): the survival was 78% (inactive). On to `CCOc1ccccc1N(CC)C(=O)Cn1ncc2c([nH]c3ccccc32)c1=O`, for which the survival was 46% (active). For the compound `CCOC(=O)c1c(C)[nH]c(C)c1S(=O)(=O)N1CCCC(C(=O)NCc2cccc(OC)c2)C1` (stereo not drawn), the survival is 78% (inactive). For `COC(=O)Cc1c(C)nc2nc(-c3ccc(C)cc3)[nH]n2c1=O`, the survival was 92% (inactive). To `COc1ccc(CCNC(=O)CCSCc2ccccc2Cl)cc1OC` belongs 76% (inactive); to `CCOC(=O)c1c(-c2ccccc2)csc1NC(=O)c1nc(SCC)ncc1Cl`, 87% (inactive).

`c1ccc(CCn2nnnc2CN2CCCc3ccccc32)cc1`: the survival is 93% (inactive).

For the compound `NC(=O)N/N=C/c1ccc(-c2ccc(Cl)cc2)o1`, the survival was 87% (inactive). Consider `COc1cccc2c1Oc1ncccc1N(c1ccc(C(=O)NCc3ccccc3C)s1)C2`, for which the survival was 84% (inactive). Turning to `C=CCSc1nc2sc3c(c2c(=O)n1CC=C)CCCC3`, the survival was 98% (inactive). Under `Cc1ccccc1CNC(=O)c1ccc2nc(SCc3ccc(F)cc3)n(C)c2c1` stands 60% (inactive); under `Cc1cc(NC(=O)CSc2nc3c([nH]c4ccccc43)c(=O)n2-c2ccccc2F)no1`, 88% (inactive).

On to `CCOc1ccc(NC(=O)CSc2oc(-c3ccc(F)cc3)nc2S(=O)(=O)c2ccc(C)cc2)cc1`, for which the survival was 63% (inactive).

In the case of `CCOC(=O)c1c(C)[nH]c(CCC(=O)NCc2cc(Br)ccc2OC)c1C`, the survival is 115% (inactive).

As for `Nc1ncnc2nc(SCCO)[nH]c12`, the survival is 63% (active). With `CC1C(=O)CCNC1c1ccccc1` (stereo not drawn), the survival is 65% (inactive). For `Cc1ccc(C)c(N2CCN(Cc3csc(C)c3)CC2)c1`, the survival was 119% (inactive). Under `COc1ccc(-c2cc3nc(-c4ccc(C)cc4)cc(C(F)(F)F)n3n2)cc1` stands 135% (inactive); under `CCSc1ncc(Cl)c(C(=O)N(Cc2ccc(N(C)C)cc2)Cc2ccco2)n1`, 104% (inactive). As to `Cc1ccc(C)c(CN2C(=O)C(=O)c3ccccc32)c1`, the survival was 92% (inactive). Regarding `CC(C)c1ccc2occ(CC(=O)Nc3cccc(C(F)(F)F)c3)c2c1`, the survival is 0% (active). For the compound `Cn1c(SCC(=O)c2ccc(F)cc2)nnc1-c1ccccc1Br`, the survival is 57% (inactive). To `O=C(CSc1nc(-c2cccs2)nc2cc(=O)[nH]n12)Nc1ccccc1F` belongs 47% (active).
